# Screens deposited in PubChem BioAssay by National Center for Advancing Translational Sciences (NCATS).
# VP16 counter – counter-screen for ROR gamma inhibitors: Gal4-VP16 reporter; AID 2546; Potency, µM (highest dose often 53.6 µM), for the others: at the top dose activity, negative = inhibition, hits mostly inhibitors; actives 3.5% (n = 310,000); Drosophila S2 Gal4-VP16 UAS-luciferase, luminescence, 20 h;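 also: Gal4-VP16 expression switched on by copper sulfate through the metallothionein promoter; potency is read from the fitted curve at half-maximal effect; nearly all actives have a fitted effect of over 50% in size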
# IL-1B inflam inh – blocks inflammasome-driven IL-1 beta release; actives 4.7% (n = 360,000); activity change, % at 57.5 µM; THP-1 LPS/ATP IL-1B secretion, AlphaLISA, 16 h; stronger effect = lower value; in the data active = activity change below about -50%; inconclusive = mostly about -30% to -49%
#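 Secreted IL-1B measured by AlphaLISA bead assay after 16 h compound exposure of THP-1 cells; compounds (final up to 57.5 uM) added 1 h before LPS (250 ng/mL) and ATP (1.25 mM) stimulation; lower signal means less secretion.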
# DT40 TDP1 no CPT – qHTS for Inhibitors of human tyrosyl-DNA phosphodiesterase 1 (TDP1): qHTS in cells in absence of CPT | actives 15% (n = 420,000) | Potency, µM (titrated, usually from 46.2 µM), inactives show top-dose activity change, negative = growth inhibition, hits mostly inhibitors | AID 686978, 2013 | DT40 Tdp1-/- hTDP1 cells, no CPT, ATP luminescence, 48 h; also: potency is read from the fitted curve at half-maximal effect; nearly all actives have a fitted effect of over 55% in size
#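 Chicken DT40 Tdp1-/- cells stably complemented with human TDP1 were seeded at 400 cells/well with DMSO in place of 20 nM camptothecin. After compound pinning, cells grew at least 48 hr at 37 °C; viability read by CellTiter-Glo luminescence.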
# RORgamma inh – inhibitors of mouse ROR gamma transcriptional activity; actives 5.4% (n = 310,000); Potency, µM (highest dose often 53.6 µM), for the others: at the top dose activity change, negative = inhibition, actives largely listed as inhibitors; AID 2551; Drosophila S2 Gal4-RORgamma UAS-luciferase reporter, 20 h; also: potency is read from the fitted curve at half-maximal effect; nearly all actives have a fitted effect of over 60% in size
# Target sequence (P51450 whole entry, looked up, the tested form may be a part): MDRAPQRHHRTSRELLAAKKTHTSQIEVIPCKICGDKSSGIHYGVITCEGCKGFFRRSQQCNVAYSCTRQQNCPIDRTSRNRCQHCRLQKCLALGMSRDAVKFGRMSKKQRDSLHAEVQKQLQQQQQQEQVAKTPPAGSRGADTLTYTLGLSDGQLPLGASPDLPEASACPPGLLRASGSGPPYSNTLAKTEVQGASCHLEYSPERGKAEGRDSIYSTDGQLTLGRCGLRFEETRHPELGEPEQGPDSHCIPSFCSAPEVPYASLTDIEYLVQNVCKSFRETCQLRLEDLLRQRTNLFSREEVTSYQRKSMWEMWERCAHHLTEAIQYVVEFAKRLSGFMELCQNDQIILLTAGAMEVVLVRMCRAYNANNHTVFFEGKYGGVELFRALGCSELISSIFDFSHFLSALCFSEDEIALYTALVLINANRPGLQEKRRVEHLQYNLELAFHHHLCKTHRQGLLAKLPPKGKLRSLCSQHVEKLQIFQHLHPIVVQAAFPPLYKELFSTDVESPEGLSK
#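 Luminescence from a UAS-regulated Photinus luciferase reporter in stably transfected Drosophila Schneider cells is measured; decreased signal marks ROR gamma inhibition. Fusion expression is induced by 700 uM copper sulfate for 20 hr.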
# DT40 TDP1 CPT – growth inhibition of DT40 Tdp1-/-;hTDP1 cells with camptothecin (screen for TDP1 inhibitors); chicken DT40 Tdp1-/-;hTDP1 cells + 20 nM CPT, ATP luminescence, 48 h; Potency, µM (highest dose often 46.2 µM), inactives show at the top dose activity change, negative = growth inhibition, hits mostly inhibitors; actives 12% (n = 420,000); AID 686979; also: potency is read from the fitted curve at half-maximal effect; nearly all actives have a fitted effect of over 55% in size
#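 Cell growth measured by CellTiter-Glo luminescence after a minimum 48 h, 37 C compound exposure with 20 nM CPT in Tdp1-knockout DT40 cells stably expressing hTDP1, seeded 400/well; qHTS titration format.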
# ELG1 DNA repair – ELG1-dependent DNA repair inhibition | HEK293T ELG1-luciferase reporter, luminescence, 16 h; DNA damage induced by 5-fluorouridine | Potency, µM (titrated, usually from 46.1 µM), for the others: at the top dose activity change, negative = inhibition, usual class: inhibitors | AID 504467 | actives 2.3% (n = 330,000); also: potency is read from the fitted curve at half-maximal effect; nearly all actives have a fitted effect of over 55% in size
#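 Reporter activity after DNA damage by 5-fluorouridine is monitored. Compound-treated cells incubate 16 hr at 37 °C, then ONE-Glo is added for 30 min before luminescence reading.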
# * hit, by the source's call; ? = inconclusive; . = not tested or not shown; ! = repeats disagree; [ ] = another dose, or the depositor's remark. Hits are enriched below; roughly 21% of the tested compounds scored in any of these assays. Unless noted, calls follow the shape of the dose curve; as a rule, active = well fitted curve in the direction sought with a large enough effect; inconclusive = small, poorly fitted or top-dose-only effect, or another doubt; inactive = no such curve, though single readings can be large; an effect the other way counts as inactive or inconclusive. % is scaled to controls: 0 for no effect and ±100 for the full control effect.
SMILES,VP16 counter,IL-1B inflam inh,DT40 TDP1 no CPT,RORgamma inh,DT40 TDP1 CPT,ELG1 DNA repair
O=C1CCC(C(=O)Nc2cccc(S(=O)(=O)Nc3ccccc3F)c2)=NN1,.,-12.3,13µM*,.,18.4µM*,0.0%
Cc1cc(OC(C)C(=O)Nc2ccccc2C(=O)N2CCCC2)ccc1Cl (stereo not drawn),1.5%,0.0,?,39.5%,?,-0.9%
O=C(NCC1(N2CCOCC2)CCCC1)c1cnn(-c2nccc(-c3ccco3)n2)c1C1CC1,.,.,-29.0%,.,?,.
Cc1ccc(C(=O)Nc2cnc3ccccc3c2)cc1,2.82µM*,-22.1,-25.2%,3.16µM*,-9.5%,?
CC(C)[C@H](NC(=O)c1ccc(Cl)cc1Cl)C(=O)OCc1nc2ccsc2c(=O)[nH]1,.,30.0,-28.6%,.,0.5%,.
CCO[C@H]1OC(C(=O)N2CCN(Cc3ccc4c(c3)OCO4)CC2)=C[C@@H](c2ccccc2)[C@@H]1CCCO,11.3%,-8.1,?,15.8%,?,-12.5%
Cc1ccc2c(c1)-c1nc(-c3ccc4c(c3)NC(=O)CO4)cc(-c3ccc(F)cc3)c1CO2,.,.,4.61µM*,.,5.8µM*,.
O=C(CCC(=O)Nc1ccc(F)cc1)N/N=C/c1cccnc1,3.9%,-0.4,0.4%,5.7%,-3.0%,-1.1%
O=C(Nc1cccnc1Oc1ccc(Cl)cc1)c1cccc2ccccc12,-1.2%,-56.9*,?,25.2%,-10.1%,0.0%
CN(C(=O)c1ccc2c(Cl)c3c(nc2c1)CCC3)c1ccccc1,7.5%,-5.0,?,26.6%,?,?
Cc1ccc(-n2c(C)nc3c(cnn3-c3ccc(F)cc3)c2=O)cc1,8.91µM*,26.0,14.6µM*,-23.3%,18.4µM*,?
COc1ccc(Oc2ncc3nc(C)c(=O)n(Cc4cccc(OC)c4)c3n2)cc1,-2.6%,.,-11.1%,-8.9%,-5.1%,.
COc1cccc(N/C(SCc2cccc([N+](=O)[O-])c2)=C(/C#N)C(=O)NCc2cccs2)c1,1.6%,-55.3*,16.4µM*,3.0%,?,-5.7%
CCCCN(CCCC)C1=C(C(=O)c2ccccc2)N(CC)S(=O)(=O)c2ccccc21,.,.,25.9µM*,.,13µM*,.
O=C1C2=CC[C@H]3C(=O)N(c4cccc(Oc5ccccc5)c4)C(=O)[C@@H]3[C@@H]2[C@H](O)[C@@H]2O[C@H]12,?,.,.,2.24µM*,.,.
COc1ccc(CCNC(=O)C(=O)NCCC2CCCCN2S(=O)(=O)c2ccccc2)cc1 (stereo not drawn),.,8.9,23.1µM*,.,23.1µM*,-28.1%
O=C(c1ccc2c(c1)OCO2)N1CCOc2ccc(CN3CCC(Oc4cccnc4)CC3)cc2C1,.,.,-15.2%,.,-1.3%[9.04 µM],.
COc1cc(O)c2c(=O)c(O)c(-c3ccc(O)c(O)c3)oc2c1,?,.,-7.7%,?,0.7%,.
CCCCCCc1cc2cc(C(N)=O)c(=N)oc2cc1O,1.7%,.,.,2.0%,.,?
COc1ccc2oc(=O)c(-c3cn4c(n3)sc3cc(F)ccc34)cc2c1,.,.,5.4%,.,-11.3%,.
CCCCCCSc1ccc(-c2nc3ccc(Cl)cn3c2NCCCC)cc1OC,.,-15.5,?,.,?,11.1%
Cc1cc(=O)n2[nH]c(C)c(-c3ccccc3)c2n1,-7.2%,15.6,?,-42.6%,-23.0%,-12.4%
COc1ccc(NC(=O)C(Cc2c[nH]c3ccccc23)NC(=O)OC(C)(C)C)cc1 (stereo not drawn),.,.,-22.7%,.,?,.
CC(C)C(=O)Nc1ccc(N2CCOCC2)c(S(=O)(=O)Nc2ccccc2Cl)c1,.,-14.4,13µM*,.,?,?
